In the library only some 1.4% were active in any assay of this set; here they are far more common.
Bim-Bcl-B: human Bim-Bcl-B interaction inhibition; actives 0.073% (n = 190,000); inhibition, % at 10 µM; bead-based flow cytometry, Bim peptide-Bcl-B binding; Q9HD36;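 further: 0% = tracer peptide without compound and 100% = reference inhibitor peptide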
Bim-Bfl-1: disrupts Bim binding to human Bfl-1; inhibition, % at 10 µM; Bead-based flow cytometry, Bim-Bfl-1 binding inhibition; actives 0.12% (n = 190,000); Q16548;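 further: 0% = wells without compound plus tracer and 100% = blocker peptide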
Bcl-W Bim block: human Bim-Bcl-W interaction inhibition; Q92843; inhibition, % at 10 µM; bead-based flow cytometry, Bim peptide-Bcl-W binding; actives 0.02% (n = 190,000);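 further: 0% = bound tracer without compound and 100% = peptide blocker; higher means less fluorescent Bim peptide bound to Bcl-W beads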
Bcl-XL Bim block: inhibitors of Bim-Bcl-XL interaction, human. inhibition, % at 10 µM. actives 0.04% (n = 190,000). Bim peptide-Bcl-XL binding, bead flow cytometry, fluorescence. Q07817
Wee1 degr inh: human Wee1 degradation inhibition, primary screen. P30291. HeLa Luc-Wee1K328M stability, luciferase luminescence; 100% = proteasome inhibitor MG132 effect. reporter increase, % at 5 µM. actives 1.2% (n = 220,000). AID 1321;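 active means activation above the mean of all tested compounds plus 3 SD, set per screening run, cut at about 8.8% in these data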;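 further: cells exposed to compound for 20 h before luminescence read; 0% = DMSO alone and 100% = MG132 at 30 µM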
Target sequence (P30291 whole entry K328M): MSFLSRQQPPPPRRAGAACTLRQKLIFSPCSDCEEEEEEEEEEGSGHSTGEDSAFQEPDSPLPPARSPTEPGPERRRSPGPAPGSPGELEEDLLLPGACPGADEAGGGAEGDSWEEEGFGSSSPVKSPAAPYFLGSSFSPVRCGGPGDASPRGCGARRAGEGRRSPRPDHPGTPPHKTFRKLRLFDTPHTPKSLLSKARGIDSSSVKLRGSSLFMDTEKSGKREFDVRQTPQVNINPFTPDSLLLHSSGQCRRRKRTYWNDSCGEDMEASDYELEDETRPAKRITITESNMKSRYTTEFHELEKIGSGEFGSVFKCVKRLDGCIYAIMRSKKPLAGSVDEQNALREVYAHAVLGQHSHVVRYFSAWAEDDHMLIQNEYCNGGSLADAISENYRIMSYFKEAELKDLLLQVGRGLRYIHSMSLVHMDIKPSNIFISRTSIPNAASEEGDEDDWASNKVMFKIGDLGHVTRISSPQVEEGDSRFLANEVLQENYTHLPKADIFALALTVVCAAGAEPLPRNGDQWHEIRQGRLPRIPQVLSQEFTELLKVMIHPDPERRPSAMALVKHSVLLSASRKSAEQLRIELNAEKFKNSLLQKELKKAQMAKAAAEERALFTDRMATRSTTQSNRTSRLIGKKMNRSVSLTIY
Bcl-2 Bim block: human Bim-Bcl-2 interaction inhibition | P10415 | Bead-based flow cytometry, Bim peptide-Bcl-2 binding | inhibition, % at 10 µM | actives 0.06% (n = 190,000); in the data active means inhibition above about 40%;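 further: 0% = no compound wells with probe peptide and 100% = reference peptide inhibitor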
* = called active by the depositor; . = no result given. Unless noted, no stated cut-off is given here; in the data, active means inhibition above about 40%.

SMILES | Bim-Bcl-B | Bim-Bfl-1 | Bcl-W Bim block | Bcl-XL Bim block | Wee1 degr inh | Bcl-2 Bim block
Cc1ccccc1CN1CCN(S(=O)(=O)c2cccs2)CC1 | -1.0 | -2.0 | 0.0 | 1.0 | 0.7 | -2.0
CCOC(=O)c1ccc(NC(=O)COC)cc1 | -10.0 | -16.0 | -3.0 | -7.0 | 1.1 | -8.0
COC(=O)C(CC(C)C)NC(=O)/C=C/c1ccc(Cl)cc1 (stereo not drawn) | -5.0 | -2.0 | 0.0 | -4.0 | 1.5 | -2.0
O=C(N/N=C/C=C/c1ccccc1)c1ccccn1 | . | . | . | . | 8.9* | .
Cc1ccc2nc(N/C(=N/S(=O)(=O)c3ccc(F)cc3)c3ccccc3)sc2c1 | 0.0 | -3.0 | -3.0 | -2.0 | -1.9 | 0.0
COC(=O)c1c(NC(=O)COc2ncnc3ccccc23)sc(C)c1C | 55.0* | 6.0 | -4.0 | -1.0 | 1.1 | 38.0
COc1ccc(-n2c(C)cc(-c3cn4cccc(C)c4n3)c2C)cc1 | -3.0 | -4.0 | -2.0 | -4.0 | 8.8* | -4.0
CC(Oc1ccc(Cl)cc1)c1ccc(C#N)c(=O)[nH]1 (stereo not drawn) | -8.0 | -4.0 | 0.0 | -2.0 | 0.1 | -10.0
O=C(c1cc(=O)[nH]c2ccccc12)N1CCN(c2cccc(C(F)(F)F)c2)CC1 | -5.0 | -11.0 | -4.0 | -5.0 | 1.5 | -7.0
Cc1ccc(C(=O)Nc2cccnc2)cc1S(=O)(=O)N1CCOCC1 | 0.0 | 0.0 | 3.0 | 2.0 | -2.5 | 4.0
Cn1c(CCN2CCOCC2)nc2cc(NC(=O)COc3ccccc3)ccc21 | -7.0 | -13.0 | -1.0 | -30.0 | 9.1* | -11.0
COC(=O)/C(=C/c1ccc(F)cc1)NC(C)=O | 48.0* | 1.0 | -4.0 | 0.0 | 2.1 | 28.0
CNC(=O)CC1C(=O)N(Cc2ccccc2)C(=S)N1NC(=O)c1cccc(F)c1 (stereo not drawn) | 25.0 | 40.0* | 28.0 | 40.0* | -2.2 | 27.0
CC(=O)OCC(=O)[C@@]12OC(C)(C)O[C@@H]1C[C@H]1[C@@H]3C[C@H](F)C4=CC(=O)C=C[C@]4(C)[C@@]3(F)[C@@H](O)C[C@@]12C | -2.0 | 0.0 | -6.0 | -3.0 | 10.8* | 0.0
COc1ccc(/C=C/C(=O)Oc2cccc(/C=N/NC(=O)c3cccc(F)c3)c2)cc1 | -4.0 | -11.0 | 4.0 | -1.0 | 13.9* | -3.0
Cc1cc(C)cc(NC(=O)N2c3ccccc3NC(=O)CC2C)c1 (stereo not drawn) | . | . | . | . | 9.6* | .
O=C(OCC(=O)c1c[nH]c2ccccc12)C1=COCCO1 | 2.0 | 4.0 | -1.0 | 2.0 | 10.8* | 1.0
CCOC(=O)c1ccc(NC(=S)Nc2cccc(C)n2)cc1 | -7.0 | 4.0 | -1.0 | -7.0 | -1.8 | 3.0
Cc1cc(C(=O)COC(=O)c2ccc(N)c([N+](=O)[O-])c2)c(C)n1-c1ccc2c(c1)OCO2 | -6.0 | -12.0 | -1.0 | -7.0 | 3.8 | -6.0
CCC(=O)Nc1ccccc1C(=O)OCC(=O)c1cccc2ccccc12 | -1.0 | 0.0 | 0.0 | 1.0 | 2.9 | 1.0
COC(=O)c1cn[nH]c1NC(=S)Nc1ccc(Cl)c(Cl)c1 | -14.0 | -14.0 | -1.0 | -10.0 | 0.6 | -11.0
O=C(Nc1ccccc1)c1sc2cc(C(F)(F)F)cnc2c1-c1cccs1 | -2.0 | 0.0 | 0.0 | 1.0 | -0.9 | -7.0
COC(=O)/C(C#N)=C/c1cc(C)sc1C | . | . | . | . | -2.0 | .
c1coc(C2Nc3cccc4cccc(c34)N2)c1 | 4.0 | 42.0* | 36.0 | 11.0 | -4.4 | 16.0
CCSc1nnc(NC(=O)COc2ccccc2[N+](=O)[O-])s1 | -2.0 | -6.0 | -1.0 | -3.0 | -0.7 | -1.0
SMILES | Bim-Bcl-B | Bim-Bfl-1 | Bcl-W Bim block | Bcl-XL Bim block | Wee1 degr inh | Bcl-2 Bim block
Cc1ccccc1NC(=O)c1ccc(Cl)c(NC(=O)c2cccnc2)c1 | -1.0 | -8.0 | 2.0 | 4.0 | -0.3 | -1.0
CCOc1ccc(S(=O)(=O)Nc2ccc(O)c(Sc3ncn[nH]3)c2)cc1 | -10.0 | 9.0 | -2.0 | -3.0 | 28.6* | -5.0
Cc1cc(N)ccc1N1CCCC1 | 87.0* | 73.0* | 75.0* | 64.0* | -1.6 | 66.0*
O=C(NCC1OCCc2ccccc21)c1cc(COc2ccc(F)cc2Cl)on1 (stereo not drawn) | -4.0 | -7.0 | -1.0 | -3.0 | 0.1 | -6.0
Cc1ccc2nc(N/C(=N/S(=O)(=O)c3ccc(F)cc3F)c3ccccc3)sc2c1 | -2.0 | -4.0 | -1.0 | -3.0 | 9.0* | 0.0
C=CCNc1ncnc2sc(SC)nc12 | . | . | . | . | 10* | .
O=C(CNC(=O)c1cccs1)NCC(=O)OCc1cccc(Cl)c1 | -3.0 | -2.0 | -1.0 | -1.0 | -1.5 | -4.0
FC(F)(F)c1cc(N2CCN(Cc3ccccc3)CC2)c2ccccc2n1 | . | . | . | . | 10* | .
Cc1nnc(NC(=O)CCC(=O)NCc2ccco2)s1 | 1.0 | 0.0 | 1.0 | 1.0 | 10.0* | 1.0
O=C(CNC(=O)c1cccs1)NCC(=O)OCc1c(F)cccc1Cl | -1.0 | -5.0 | -1.0 | 0.0 | 9.0* | 0.0
NNC(=O)c1ccc(COc2ccc3c(c2)CCC3)cc1 | -11.0 | -10.0 | -4.0 | -6.0 | -2.6 | -6.0
N#Cc1ccc(/C=N/NC(=O)c2cc(-c3cccs3)nc3ccccc23)cc1 | -13.0 | -13.0 | -3.0 | -5.0 | 2.5 | -3.0
COc1ccc(C(=O)NC(=S)NC(C)(C)C)cc1Br | -12.0 | -18.0 | -1.0 | -8.0 | -1.3 | -10.0
O=C(NN=C1C2CC3CC1CC(Cl)(C3)C2)c1ccccn1 | 1.0 | -3.0 | 0.0 | -1.0 | 9.7* | -1.0
COc1cc(/C=C/C(=O)O)cc(S(=O)(=O)NCCCC(=O)O)c1OC | -5.0 | -4.0 | -2.0 | -2.0 | 1.9 | -3.0
CCOc1ccc(NC(=O)CSc2nnc(N)s2)c([N+](=O)[O-])c1 | -3.0 | -1.0 | 0.0 | -2.0 | 9.8* | 0.0
O=C1C=C(Nc2ccc(Cl)cc2Cl)CC(c2ccco2)C1 (stereo not drawn) | -8.0 | -6.0 | -2.0 | -2.0 | 9.7* | -1.0
COC(=O)/C=c1/sc2n(c1=O)CCN=2 | -1.0 | 0.0 | -1.0 | -1.0 | 9.2* | -1.0
NC(=O)c1sc2nc(-c3cccnc3)ccc2c1N | . | . | . | . | -3.7 | .
COc1cccc(/C=N/Nc2ccc(C(=O)O)cc2)c1O | 0.0 | -1.0 | -2.0 | -1.0 | -4.4 | -4.0
CCCNc1nc(Cl)nc(NC(C)(C)C)n1 | -3.0 | -5.0 | 0.0 | 0.0 | -1.2 | -4.0
CCOC(=O)c1c(C)[nH]c(C)c1C(=O)CN1C(=O)NC2(CCC(C)CC2)C1=O (stereo not drawn) | -2.0 | 0.0 | -1.0 | 0.0 | -1.9 | -1.0
O=C(CCC(=O)N1CCN(S(=O)(=O)c2ccc(Cl)cc2)CC1)Nc1ccc2ccccc2c1 | -6.0 | 2.0 | 0.0 | -3.0 | 10.4* | -2.0
CSc1ncccc1C(=O)Nc1nc2ccc(S(C)(=O)=O)cc2s1 | 0.0 | -2.0 | 0.0 | 0.0 | 8.9* | -2.0
Cc1ccc(C(=O)Nc2ccc3cn[nH]c3c2)cc1S(=O)(=O)N1CCOCC1 | -2.0 | -3.0 | -1.0 | 0.0 | 9.7* | -2.0
